Inconclusive results are not listed. A call without a number means that no potency is given here. The source made the active and inactive calls. Calls follow the shape of the dose curve; as a rule, active = well fitted inhibition curve with a large enough effect; inconclusive = small, poorly fitted or top-dose-only effect; inactive = flat fitted curve, though single readings scatter.
Each compound was assayed on CP201 (assay: qHTS profiling for inhibitors of Plasmodium falciparum proliferation (AID 504749; also: nearly all actives have a fitted effect of over 60% in size)). Conditions: P. falciparum in erythrocytes, SYBR Green DNA, 72 h; series mostly up to 28.7 µM.
Outline: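 SYBR Green fluorescence of parasite DNA, read after lysis and overnight dark incubation, measured growth over 72 h in erythrocyte culture at 0.3% parasitemia and 2.5% hematocrit. Data normalised to DMSO and 0.29 uM artemisinin, with plate-drift correction.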
For `N=C(N)c1ccc(OCCCCCOc2ccc(C(=N)N)cc2)cc1`, the Potency was 1690 nM (active). `OC(Cn1cncn1)(Cn1cncn1)c1ccc(F)cc1F` was tested, and the Potency was “inactive”. In the case of `CCOC(=O)c1ccc(OC(=O)CCCCCN=C(N)N)cc1`, the Potency is reported as “inactive”. With `CN(CCOc1ccc(CC2SC(=O)NC2=O)cc1)c1ccccn1` (centres undefined) the Potency was “inactive”. With `CC(C)(C#N)c1cc(Cn2cncn2)cc(C(C)(C)C#N)c1` the Potency was “inactive”. For `N[C@@H](Cc1ccc(O)c(O)c1)C(=O)O`, the Potency was “inactive”. With `NC(=O)c1cccnc1` the Potency was “inactive”. In the case of `COc1nc(N)nc2c1ncn2[C@@H]1O[C@H](CO)[C@@H](O)[C@@H]1O`, the Potency is reported as “inactive”. In the case of `S=P(N1CC1)(N1CC1)N1CC1`, the Potency is reported as “inactive”. With `CN1CCN(c2c(F)cc3c(=O)c(C(=O)O)cn(CCF)c3c2F)CC1` the Potency was “inactive”. `COc1ccc(-c2ccc3cc(C(=O)O)ccc3c2)cc1C12CC3CC(CC(C3)C1)C2` was tested, and the Potency was “inactive”. With `Cc1nnc(NS(=O)(=O)c2ccc(N)cc2)s1` the Potency was “inactive”. With `Cc1ccnc2c1NC(=O)c1cccnc1N2C1CC1` the Potency was “inactive”. In the case of `Nc1[nH]c(=O)ncc1F`, the Potency is reported as “inactive”. For `NC(N)=NC(N)=NCCc1ccccc1`, the Potency was “inactive”. `Nc1nc(N)nc(-c2cc(Cl)ccc2Cl)n1` was tested, and the Potency was “inactive”. With `Cc1cccc(Nc2ccncc2S(=O)(=O)NC(=O)NC(C)C)c1` the Potency was “inactive”. In the case of `O=P(O)(O)C(O)(Cc1cccnc1)P(=O)(O)O`, the Potency is reported as “inactive”. `CCOCC(O)COc1ccc(NC(=O)CC[S+](C)C)cc1` (centres undefined) was tested, and the Potency was “inactive”. With `Cc1cccc(N(C)C(=S)Oc2ccc3ccccc3c2)c1` the Potency was “inactive”. In the case of `CN(C)CCc1c[nH]c2ccc(CS(=O)(=O)N3CCCC3)cc12`, the Potency is reported as “inactive”. With `N[C@@H](C(=O)N[C@@H]1C(=O)N2C(C(=O)O)=C(Cl)CS[C@H]12)c1ccccc1` the Potency was “inactive”. `COC(=O)Nc1nc2ccc(Sc3ccccc3)cc2[nH]1` was tested, and the Potency was “inactive”. `Cc1noc(NS(=O)(=O)c2ccc(N)cc2)c1C` was tested, and the Potency was “inactive”. For `CC(C)NCC(O)c1ccc(NS(C)(=O)=O)cc1` (centres undefined), the Potency was “inactive”. `Nc1ccc(S(=O)(=O)Nc2ccccn2)cc1` was tested, and the Potency was “inactive”. `C[C@]12C=CC(=O)C=C1CC[C@@H]1[C@@H]2C(=O)C[C@@]2(C)[C@H]1CC[C@]2(O)C(=O)CO` was tested, and the Potency was “inactive”. For `CC(=O)Oc1ccccc1C(=O)Nc1ncc([N+](=O)[O-])s1`, the Potency was “inactive”. In the case of `NCCCC(O)(P(=O)(O)O)P(=O)(O)O`, the Potency is reported as “inactive”.

— PubChem BioAssay (NCATS)
Potency is read from the fitted curve at half-maximal effect.
